Assay in all cases: PBM binding z-score (relative to random genomic background probes); higher = stronger binding; sequences stand for … in GC…GCGATTGACAGCGTAGAATGAAGG
Assay [1] deals with RARb homodimer (NR concentration 270 nM). In outline:
(§1)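 Custom Agilent 4×180K protein-binding microarrays carried double-stranded probes, each with a 34-nt variable region. These regions held direct-repeat seeds, single-nucleotide variants, half-site ablations and random human genomic background sequences. Ligand-free nuclear receptor dimers were incubated on the arrays for 1 h, antibodies against each partner (one per run) detected binding, and scanned fluorescence was regression-normalized. Binding z-scores take the random background probes as reference.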

Assay [2] concerns RARg:RXRa (NR concentration 270 nM, RXRa partner concentration 90 nM). In outline:
as §1

The subject of assay [3] is RARg homodimer (NR concentration 270 nM). In outline: as §1
For assay [4], the system named is RXRa DBDmut IVT, anti-RXR (DBD mutation: RXRa K156A/R161A, NR concentration 90 nM). The procedure, abridged: as §1
Assay [5] relates to RXRa homodimer (NR concentration 180 nM). The procedure, abridged:
as §1

Assay [6] has as its system THRa:RXRa (NR concentration 90 nM, RXRa partner concentration 90 nM). In outline:
as §1

For assay [7], the system named is THRa homodimer (NR concentration 90 nM). The procedure, abridged:
as §1

Assay [8] relates to VDR homodimer (NR concentration 270 nM). In outline: as §1

Consider ATCGAAAGGTCGAAGGTGAGGATACCCACCCGAA, for which the PBM binding z-score in assay [1] was 2.56; in assay [2], 4.41; in assay [3], 3.84; in assay [4], 0.413; in assay [5], 5.16; in assay [6], 3.1. Moreover, the values for the PBM binding z-score in assay [7] and in assay [8] were 1.1 and 0.293, respectively.
Consider ATTTCTAGGTAAAGATAGTTCAGTGAATGCAAAT, for which the PBM binding z-score in assay [1] came to 0.935; in assay [2], 0.671; in assay [3], 0.813; in assay [4], 0.38; in assay [5] it was 0.418; in assay [6], 1.02. Also, the results for the PBM binding z-score in assay [7] and in assay [8] were 0.00694 and 0.94, respectively.
As for TCATATAGGGAAAAGGTGAAAGTCGGTGTGGTAA, the PBM binding z-score was 2.04 in assay [1]; 1.27 in assay [2]; 0.821 in assay [3]; 2.07 in assay [4]; 1.93 in assay [5]; 1.27 in assay [6]. The PBM binding z-score was determined as 0.582 in assay [7] and 0.643 in assay [8].
CCTACTGGGCCAAGGTCACTGATCAGTCAAAGCA: the PBM binding z-score came out at 3.91 in assay [1]; 4.17 in assay [2]; 4.29 in assay [3]; 0.302 in assay [4]; 3.92 in assay [5]; 3.6 in assay [6]. Moreover, the results for the PBM binding z-score in assay [7] and in assay [8] were 2.65 and 2, respectively.
Take GCTGCTCGGTCAGGTTGGTCAGCTAACGGGTACG: the PBM binding z-score in assay [1] is 1.53; in assay [2], 0.691; in assay [3], 2.11; in assay [4], -0.37; in assay [5], -0.405; in assay [6] it was -0.155. The PBM binding z-score in assay [7] was -0.287; in assay [8], -0.476.
For TCATATAGGTAGAAGGTGAAAGTCGGTGTGGTAA, the PBM binding z-score in assay [1] was 1.02; in assay [2], 0.662; in assay [3], 0.283; in assay [4], 2.05; in assay [5], 1.18; in assay [6] it was 0.699. Besides, the PBM binding z-score in assay [7] worked out at 0.397; in assay [8], 0.453.
CCTGCTAGGTCATGTTCAGCTAATCTACAGTATG: the PBM binding z-score worked out at 2.65 in assay [1]; 3.26 in assay [2]; 3.95 in assay [3]; 2.42 in assay [4]; 2.13 in assay [5]; 2.51 in assay [6]. The PBM binding z-score was determined as 1.08 in assay [7] and 0.754 in assay [8].

(Values after the supplement of paper PMC6555819.)
